# According to PubChem BioAssay (NCATS):
# Inconclusive results are not listed. Where a call stands in place of a potency, no number is given. Calls of active or inactive are those of the source. Calls follow the shape of the dose curve; as a rule, active = well fitted inhibition curve with a large enough effect; inconclusive = small, poorly fitted or top-dose-only effect; inactive = no such curve, though single readings can be large or run the other way.
# Tested on: Zika virus NS2B-NS3 protease (linked construct)
# Assay: Primary screen NINDS Rhodamine qHTS for Zika virus inhibitors (AID 1347160); also: nearly all actives have a fitted effect of over 55% in size
# Conditions: purified NS2B-NS3 protease, Rhodamine110 substrate fluorescence; series mostly up to 57.1 µM
# Method in brief: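 Single-chain NS2B-NS3 protease, 25 nM, pH 8.0; compounds preincubated 15 min. Activity: Rhodamine110 release from 1.5 microM substrate over 15 min, room temperature, data fitted to 4-parameter Hill.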
# Potency is read from the fitted curve at half-maximal effect.
SMILES,Potency,outcome,"activity change, negative = inhibition"
OC/C=C/c1ccc(O[C@@H]2O[C@H](CO)[C@@H](O)[C@H](O)[C@H]2O)cc1,inactive,,
C=C1C(=O)O[C@@H]2C/C(C)=C\C(=O)/C=C(\C)[C@@H](OC(=O)/C(C)=C\C)[C@H](O)[C@@H]12,inactive,,
C=CC1(C)CC(OC(=O)/C(C)=C\COC(C)=O)C(C(=C)C(=O)O)C(O)C1C(=C)CO (centres undefined),inactive,,
C[C@@H]1O[C@@H](O[C@H]2[C@H](O)[C@@H](O[C@@H]3O[C@H](CO)[C@@H](O)[C@H](O[C@@H]4O[C@H](CO)[C@@H](O)[C@H](O)[C@H]4O)[C@H]3O)[C@H](O[C@H]3CC[C@@]4(C)C(=CC[C@@H]5C4CC[C@@]4(C)C5C[C@@H]5OC6(CC[C@@](C)(CO[C@@H]7O[C@H](CO)[C@@H](O)[C@H](O)[C@H]7O)O6)[C@@H](C)[C@@H]54)C3)O[C@@H]2CO)[C@H](O)[C@H](O)[C@H]1O (some centres undefined),,inactive [at 10.7 µM],
C1CCC[C@H]2CCCN3CC[C@@H](CCCCCC[C@@H]4CCCN5CC[C@@H](CC1)O[C@@H]45)O[C@@H]23,,,20.2% [at 0.092 µM] (inactive)
CC(C)=CCC[C@](C)(O)[C@H]1CC[C@]2(C)[C@@H]1[C@H](O)CC1[C@@]3(C)CC[C@H](O)C(C)(C)C3[C@@H](O[C@@H]3O[C@H](CO)[C@@H](O)[C@H](O)[C@H]3O[C@@H]3OC[C@@H](O)[C@H](O)[C@H]3O)C[C@]12C (some centres undefined),inactive,,
C[C@@H]1O[C@@H](O[C@H]2[C@H](OC(=O)[C@]34CCC(C)(C)C[C@H]3C3=CCC5[C@@]6(C)C[C@H](O)[C@H](O[C@@H]7O[C@H](CO)[C@@H](O)[C@H](O)[C@H]7O)[C@@](C)(CO)C6[C@H](O)C[C@@]5(C)[C@]3(C)C[C@H]4O)OC[C@H](O)[C@@H]2O)[C@H](O)[C@H](O)[C@H]1O[C@@H]1OC[C@@H](O)[C@H](O[C@H]2OC[C@](O)(CO)[C@H]2O)[C@H]1O (some centres undefined),,,18.3% [at 10.7 µM] (inactive)
NC(=O)c1cccc2cn(-c3ccc(C4CCCNC4)cc3)nc12 (centres undefined),inactive,,
C[C@@H]1C(=O)OC[C@H]2C(C(=O)O)=C[C@@H]3CC(C)(C)C[C@]312,inactive,,
COc1cccc(C(=O)N2CCN(C(=O)COc3cccc(C)c3)CC2)c1OC,inactive,,
C=C(F)c1sc(CNCCCNc2cc(=O)c3ccccc3[nH]2)c(C)c1Br,inactive,,
O=C(O)Cc1cn(C2OCC(O)C(O)C2O[C@@H]2O[C@H](CO)[C@@H](O)[C@H](O)[C@H]2O)c2ccccc12 (some centres undefined),inactive,,
COc1ccc(-c2c(-c3cc(C(=O)O)ccn3)ncn2C)cc1,inactive,,
CC(O)CCC1C(CO[C@@H]2O[C@H](CO)[C@@H](O)[C@H](O)[C@H]2O)CC(O)CC1(C)C (some centres undefined),inactive,,
C/C(=C\CCC1(C)C2CCC(C2)C1(C)O)C(=O)O (centres undefined),inactive,,
C=C1CC23CC1CCC2C12OC(=O)C(C)(CCC1O)C2C3C(=O)O (centres undefined),inactive,,
Cc1cccc(C)c1OCc1cc(C(=O)N2CCC(c3ccncc3)CC2)no1,inactive,,
COC(=O)[C@@H](O)[C@H]1[C@@]2(C)CC3(O)[C@@H](C(=O)[C@H]2O)[C@]24O[C@]25CC(=O)O[C@@H](c2ccoc2)[C@]5(C)CCC4[C@]13C (some centres undefined),inactive,,
COC(=O)CCSCc1ccc(-c2onc(C)c2NC(=O)OC(C)c2ccccc2Cl)cc1 (centres undefined),inactive,,
CC(C)(C(=O)NCC(F)(F)C(F)(F)F)C(=O)NC1C(=O)Nc2ccccc2-c2ccccc21 (centres undefined),inactive,,
C[C@]12C[C@@H](O)[C@@H]3C[C@@]1(O[C@@H]1O[C@H](CO)[C@@H](O)[C@H](O)[C@H]1O)[C@]3(COC(=O)c1ccccc1)C(=O)O2,inactive,,
CC(O)(CC(=O)O)CC(=O)OCc1ccc(O[C@@H]2O[C@H](CO)[C@@H](O)[C@H](O)[C@H]2O)cc1 (some centres undefined),inactive,,
CC(C)C(CO)Nc1nc(Nc2cc(N)cc(Cl)c2)c2ncn(C(C)C)c2n1 (centres undefined),inactive,,
O=S(=O)(c1ccc(S(=O)(=O)n2cnc3ccccc32)cc1)N1CCCCCC1,inactive,,
C=C(C(=O)OC)C1C(O)CC2(C)C(=O)CCC(O)(CO)C2C1O (centres undefined),inactive,,
Cc1ccc(F)cc1C(=O)Nc1ccc(C(=O)N2Cc3cccn3Cc3ccccc32)c(Cl)c1,inactive,,
CCCOC(c1cc2nccc(C(=O)O)c2[nH]1)c1ccccc1Cl (centres undefined),inactive,,
CC(C)N(CCCCOCC(=O)NS(C)(=O)=O)c1cnc(-c2ccccc2)c(-c2ccccc2)n1,28.2 µM (active),,
O=C(CC1C(=O)Nc2ccccc21)OC[C@H]1O[C@@H](OCCc2ccc(O)cc2)[C@H](O)[C@@H](O)[C@@H]1O (some centres undefined),inactive,,
